Experimental data: PubChem BioAssay (NCI)
Values joined by “and” are separate entries in the source; they are usually repeats but may differ in a detail not shown here. Equal entries are not always repeated. The panel holds about 83,000 compounds, 20% with a hit somewhere; the sample as a whole holds those more often.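 In brief: 96-well plates, 48 h treatment, single concentration, percent growth endpoint.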 Active and inactive are the calls of the source. Rule for the calls: active = growth percent below 10; inactive = the rest.

System: SW-620 colon
Assay: NCI-60 one-dose screen, 48 h (100 = growth as untreated, 0 = no growth, -100 = all killed)
Conditions: 10 µM unless noted

SMILES	growth
O=C1c2c(O)ccc(O)c2C(=O)c2c(NCCNCCO)ccc(NCCNCCO)c21	-30.8% (active) and -81.8% (active)
c1ccc(-c2nc3ccccc3s2)cc1	93.6% (inactive)
CCCCCCCCCCCCCCCCC(C(=O)O)C(O)(CC(=O)O)C(=O)O (configuration not stated)	101% (inactive) and -23.5% (active)
Nc1cc(N)c(N)cc1N	7.1% (active)
O=[N+]([O-])c1cccc(SSc2cccc([N+](=O)[O-])c2)c1	109% (inactive)
Oc1ccc(Cc2ccccc2Cl)c(O)c1	97.1% (inactive)
OCCN1CCCCCCC1	108% (inactive)
CC1CCC(C(C)C)C(NNC(N)=O)C1 (configuration not stated)	98% (inactive)
Fc1ccc([I+]c2ccc(F)cc2)cc1	55.9% (inactive)
CC1=C/C(O)CC(=O)Cc2nc(co2)C(=O)N2CCC=C2C(=O)OC(C(C)C)C(C)/C=C\C(=O)NC/C=C\1 (configuration not stated)	59.9% (inactive)
COc1ccc2cc1Oc1ccc(cc1)C[C@H]1c3cc(c(OC)cc3CCN1C)Oc1c(OC)c(OC)cc3c1[C@H](C2)N(C)CC3	40.1% (inactive)
O=C1OC(c2ccccc2)=N/C1=C\c1ccccc1	101% (inactive)
COc1ccc(Nc2ccc3ccccc3c2)cc1	72.1% (inactive)

System: MCF7 breast
Assay: as above
Conditions: 10 µM unless noted

SMILES	growth
CCc1cc(C)cc(O)c1	98.3% (inactive)
NN1CCOC(c2ccccc2)C1 (configuration not stated)	91.8% (inactive)
ClCCOCCOc1ccc(C2CCCCC2)cc1	102% (inactive)
O=c1n(CC2CO2)c(=O)n(CC2CO2)c(=O)n1CC1CO1 (configuration not stated)	42.5% (inactive)
Cc1ccc(S(=O)(=O)c2ccccc2)cc1	20.9% (inactive)
O=C(/C=C/c1ccccc1)c1ccccc1	-2.52% (active)
Cc1cc(-c2ccc(N=Nc3ccc4c(S(=O)(=O)O)cc(S(=O)(=O)O)c(N)c4c3O)c(C)c2)ccc1N=Nc1ccc2c(S(=O)(=O)O)cc(S(=O)(=O)O)c(N)c2c1O	103% (inactive)
c1ccc(CNCCNCc2ccccc2)cc1	93.4% (inactive)
Cc1cc2ccccc2cn1	98.5% (inactive) and 101% (inactive)
OC1COC(OCc2ccccc2)C(O)C1O (configuration not stated)	96% (inactive)
CCCCCCCCCCCCCCCc1ccc(N)c(OC2OC(CO)C(O)C(O)C2O)c1 (configuration not stated)	93.7% (inactive)
O=C(O)CCCl	97.5% (inactive)
C#CCOC(=O)Nc1ccccc1	87.4% (inactive)
CC(C)C(C)(C)c1ccc(O)cc1	109% (inactive)
Cc1cc(-c2cc(C)c(O)c(C)c2)cc(C)c1O	91.6% (inactive)
CC1(C)COC(=S)N1	105% (inactive)
CCOC(=O)c1c(C)cc(=O)oc1C	97.1% (inactive)

SMILES	growth
CC[C@H](CC[C@@H](C)[C@H]1CC[C@H]2[C@@H]3CC=C4C[C@@H](O)CC[C@]4(C)[C@H]3CC[C@]12C)C(C)C	107% (inactive) and 89.8% (inactive)
CN1CNC(=O)NC1	109% (inactive) and 96.4% (inactive)
CC1CCC2(OC1)OC1CC3C4CC=C5CC(O)CCC5(C)C4CCC3(C)C1C2C (configuration not stated)	105% (inactive)
COc1cc(C(O)C2C(=O)OCC2C2(c3ccc4c(c3)OCO4)SCCCS2)cc(OC)c1OC (configuration not stated)	97.6% (inactive)
Nc1nc(N)c2[nH]cnc2n1	54.2% (inactive)
Cn1cnc([N+](=O)[O-])c1Sc1ncn[nH]1	102% (inactive)
O=c1[nH]cnc2c1ncn2C1OC(CO)C(O)C1O (configuration not stated)	100% (inactive) and 96.8% (inactive) and 95.6% (inactive)
CC(=O)OCC1OC(OC(C)=O)C(OC(C)=O)C(OC(C)=O)C1OC(C)=O (configuration not stated)	99.8% (inactive) and 91.9% (inactive)
O=C1c2c(O)ccc(O)c2C(=O)c2c(NCCNCCO)ccc(NCCNCCO)c21	-42% (active)
c1ccc(-c2nc3ccccc3s2)cc1	80.3% (inactive)
CCCCCCCCCCCCCCCCC(C(=O)O)C(O)(CC(=O)O)C(=O)O (configuration not stated)	95.7% (inactive) and -2.93% (active)
Nc1cc(N)c(N)cc1N	-49.2% (active)
O=[N+]([O-])c1cccc(SSc2cccc([N+](=O)[O-])c2)c1	93.7% (inactive)
Oc1ccc(Cc2ccccc2Cl)c(O)c1	119% (inactive)
OCCN1CCCCCCC1	99% (inactive)
CC1CCC(C(C)C)C(NNC(N)=O)C1 (configuration not stated)	100% (inactive)
Fc1ccc([I+]c2ccc(F)cc2)cc1	48.2% (inactive)
